The whole screen tested about 360,000 compounds, of which about 4,500 (1.2%) were called active. The list comes from a sample in which actives are over-represented; it also holds similar structures and randomly drawn compounds. Unmarked numbers belong to inactive results. Cut-off read from the data, not from the text of the source: active = inhibition above about 30%; inactive = the rest.
test: GDH-TPI coupling enzyme inhibitors, primary screen, artefact control for M. tuberculosis FBA inhibitor project, biochemical, absorbance, full deck (AID 588335); details: GDH-TPI coupled enzyme counterscreen, NADH absorbance; at 4.8 µM; hits give high values;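 note: 0% = DMSO wells and 100% = wells lacking the enzyme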

SMILES | inhibition
COC(=O)c1cc(C(=O)CSc2nc(C)cc(C)n2)ccc1O | 31.6% (active)
CN(CCC1CCOCC1)Cc1cn[nH]c1-c1ccc(-c2ccccc2)cc1 | 13%
CCOc1ncccc1C(=O)N(C)CC(=O)Nc1ccc(F)cc1 | -5.34%
COc1ccc(C2NCCCC2c2ccccc2)cc1 (configuration not stated) | -3.45%
CNC(=S)N/N=C/c1cn(Cc2ccc(C)cc2)c2ccccc12 | 37% (active)
Cn1cccc1/C=N/NC(=O)c1ccc(OC(F)(F)C(F)F)cc1 | 35.9% (active)
CCCCC(=O)N(C)c1c(CC)nc2c(OCc3ccc(S(C)(=O)=O)cc3)cccn12 | 8.04%
O=C(COc1ccc2c3c(c(=O)oc2c1)CCCC3)NCC(O)c1ccccc1 (configuration not stated) | 10.6%
Cc1cc(/C=C2/SC(=O)N(CC(=O)N3CCCC3)C2=O)ccc1N1CCOCC1 | 1.85%
CCN(CC)C(=O)C(C)N1c2cccc3cccc(c23)S1(=O)=O (configuration not stated) | 9.73%
COc1ccc(C)cc1N(C(=O)Cn1nnc(-c2ccc(C)o2)n1)C(C(=O)NC1CCCC1)c1ccncc1 (configuration not stated) | -13.4%
Cc1ccc(OCCCC(=O)Nc2ccc(S(=O)(=O)Nc3cc(C)nc(C)n3)cc2)cc1 | -1.42%
CC(C)(C)C1CCC(OC(=O)CCC(=O)Nc2ccccc2)CC1 (configuration not stated) | -9.56%
Cn1c(NC(=O)c2ccccc2)nc2ccccc21 | 41.4% (active)
Cc1nc2ccc(C(=O)N/N=C/c3ccc(O)cc3)cc2[nH]1 | 36.4% (active)
CCCCOc1ccc(C(=O)N/C(=C/C=C/c2ccccc2)C(=O)N2CCOCC2)cc1 | 20.1%
CC(=NNC(N)=O)C1CC2CCC1CC2 (configuration not stated) | 4%
COc1ccc(CC(=O)c2ccc(O)cc2O)cc1OC | 26.1%
CCOC(=O)c1c(CC(C)C)csc1/N=C/C1=C(O)CCCC1=O | -3.83%

SMILES | inhibition
Cc1cc2nc(-c3ccc(NC(=O)c4cccnc4)cc3)oc2cc1C | 34.4% (active)
CN(C)/C=C1/C(=O)Nc2ccccc21 | 36.4% (active)
CCn1c(Cc2ccc(OC)cc2)nnc1SCC(=O)Nc1ccc(N2CCOCC2)cc1 | -0.78%
O=C(COc1cc(Cl)c(Cl)cc1Cl)NCCc1ccccn1 | 3.15%
Cc1c(NS(=O)(=O)c2cccc(C(=O)Nc3ccc(SC(F)F)cc3)c2)c(=O)n(-c2ccccc2)n1C | 0.43%
COc1ccc(CCNS(=O)(=O)c2cc3c(cc2C)NC(=O)CO3)cc1OC | -4.31%
COc1cccc(-c2nc3ccc(N4CCN(C)CC4)cc3[nH]2)c1 | 31.7% (active)
Cc1c(C=O)c2ccccn2c1C(=O)c1ccncc1 | 23.7%
Cc1ccc(N2CCN(S(=O)(=O)N(C)C)CC2)cc1Cl | 8.64%
CCCOc1cccc(C(=O)NCCCNC(=O)c2cccnc2)c1 | -5.19%
COC(=O)C(C)N=Cc1ccccc1 (configuration not stated) | -1.89%
CCOc1ccccc1/C=N/Nc1nc2ccccc2o1 | 8.78%
CN(Cc1ccccc1)C(=O)COC(=O)/C=C/c1ccc2c(c1)OCO2 | 35% (active)
CCc1c(C)nc(N)n2c(SCC(=O)NC3CCCCC3)nnc12 | 0%
COC(=O)Cc1cnc(NC(=O)CSc2nc(C(C)C)cc(=O)[nH]2)s1 | -1.15%
CC1(C)CC(N(Cc2ccccc2)C(=O)Cc2ccccc2)CCO1 (configuration not stated) | -7.26%
Cc1cccc(S(=O)(=O)N2CN(CC3CCCO3)c3nc4ccccc4nc32)c1 (configuration not stated) | 11.8%
CC1(C)CC(=O)C=C(NCc2ccncc2)C1 | 0.7%
CC1C=CCC2C(=O)N(c3cccc(C(=O)N4CCCCCC4)c3)C(=O)C12 (configuration not stated) | 5.39%

SMILES | inhibition
COC(=O)Cn1c(=NC(=O)CSCC(=O)Nc2cc(C)on2)sc2ccccc21 | 3.99%
Cc1ccc(S(=O)(=O)N2CCOCC2)cc1C(=O)NC(=S)N(Cc1ccccc1)C(C)C | -2.59%
Cc1noc(NS(=O)(=O)c2ccc(NC(=O)C34CCC(CC3)C4)cc2)c1C | -6.12%
COC(=O)c1ccc(Nc2ncnc3sccc23)cc1 | 8.09%
CC(C)(C)OC(=O)N/N=C/c1ccc(C(=O)O)cc1 | -4.41%
O=C1COc2ccc(C(=O)COC(=O)c3cccnc3Cl)cc2N1 | 1.57%
CN(C)c1ccc(/C=N/NC(=O)c2ccc(Cn3cc(Br)cn3)o2)cc1 | 30.7% (active)
CCC(C)(C)NC(=O)C(c1ccc(O)cc1)N(Cc1ccco1)C(=O)CCC(=O)Nc1ccccn1 (configuration not stated) | 0%
OC(c1ccccc1)c1nc(-c2cnc3ccccc3c2)cs1 (configuration not stated) | -3.54%
CCCC(CCC(=O)OC)(C(=O)OCC)c1csc(N)n1 (configuration not stated) | 13%
Cc1ccccc1C(CC(=O)c1cccs1)C(C#N)C#N (configuration not stated) | 0%
O=C1c2cccc3cccc(c23)C(=O)N1c1cccc(O)c1 | 24.8%
CC(C)Cn1cc(-c2cncc3nccn23)cn1 | 4%
O=C1/C(=C/c2ccc3c(c2)OCO3)Oc2cc(OCC(=O)N3CC(O)C[C@H]3C(=O)O)ccc21 (some centres not stated) | 28.4%
Cc1cccc(NS(=O)(=O)c2ccc(-c3cnc(C4CC4)o3)cc2)c1 | -5.68%
COc1ccc(CN2C(=O)C(C)S/C2=N/N=C/c2ccco2)cc1 (configuration not stated) | 28.3%
c1ccc(-c2csc(N3CCc4ccccc4C3)n2)cc1 | 2.71%
COc1ccc(C(=O)N2CCN(c3ncccn3)CC2)cc1S(=O)(=O)N1CCOCC1 | 3.64%
Cc1ccc(-c2nc3ccccc3[nH]c2=O)cc1 | 32.1% (active)

Reference: PubChem BioAssay AID588335 (The Scripps Research Institute Molecular Screening Center, 2011)
